“And” between values parts separate entries of the source, which are not always exact repeats. Equal values may be shown once. The source made the active and inactive calls. How the source made its calls: active means hit-call score of the fitted dose curve at least 0.9, where 1 is the maximum; inactive means score below 0.9.
Test: CCTE_Shafer_MEA_dev_per_burst_interspike_interval: CCTE's Neural Network Formation Assay for Burst Interspike Interval, Shafer Lab (AID 2284044);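 further: mean spike spacing inside bursts as AUC over recordings on days 5 7 9 12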;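 on AC50: potency for a decrease of within-burst interspike interval below DMSO level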
Method: CCTE_Shafer_MEA_dev assay is conducted using Axion Biosystems 48 well microelectrode array (MEA) plates and Maestro recording system. Each well of the MEA plate contains a grid of 16 microelectrodes embedded in the culture surface. Electrically active cells, such as neurons, can be cultured over the electrodes, and electrical activity in these cells can be recorded extracellularly. The spontaneous firing of neurons is captured from each electrode on a microsecond timescale providing both temporally and spatially precise data. […] The CCTE_Shafer_MEA_dev assay uses primary cultures of rat cortical neurons. Recordings are made on days post-plating 5, 7, 9 and 12. As these cultures mature over time, neural networks develop functional activity and form cohesive networks in which electrical activity can be highly coordinated. CCTE_Shafer_MEA_dev_per_burst_interspike_interval is 1 of 19 assay components of the CCTE_Shafer_MEA_dev assay. It measures the average time interval between spikes (action potential firings) within a single-electrode burst (temporally-clustered group of spikes) during a recording in a microelectrode array (MEA) using Axion Biosystems Maestro 768 channel amplifier with the AxIS adaptive spike detector. The mean inter-spike interval within bursts is averaged across the actively bursting electrodes to report a well-mean value. To collapse across multiple recordings made on days post-plating 5, 7, 9 and 12, the trapezoidal area-under-the-curve of the component is calculated.Data from the assay component CCTE_Shafer_MEA_dev_per_burst_interspike_interval was analyzed into 1 assay endpoint. This assay endpoint, CCTE_Shafer_MEA_dev_per_burst_interspike_interval, was analyzed in the negative analysis fitting direction relative to DMSO as the negative control and baseline of activity. Using a type of functional reporter, gain or loss-of-signal activity can be used to understand electrical activity.
On the day prior to culture, each well was coated thoroughly with 150 uL of 0.05% polyethyleneimine (PEI, Sigma Cat P3143) in 50 mM HEPES (Sigma Cat H7523) at a pH of 8. The plate was incubated at 37C for one hour. PEI was rinsed out with 500 uL of sterile water three times. Plates were stored at 4C until the day of culture. This culture was plated at a seeding density of 1.5 x 10^5 cells/well on a 48-well MEA plate, prepared as described above. Cells were administered via a 25 uL media/laminin ([…]; Sigma Cat L2020-1MG) drop directly onto the microelectrode array, as adding the cells with the laminin results in better attachment than pre-coating with laminin. After 2 hours, an additional 475 uL of cortical media was added and the cells returned to the incubator. Exposure starts at day 0 of plating and is continued over twelve days of network development until the experiment is terminated. Cells are fed with fresh medium on DIV 5 and 9, following the recordings on those days. The entire volume of media in the well is exchanged and any vehicle or compound treatment is renewed. Complete details are found in OP-NHEERL/ISTD/SBB/TJS/2015-03-r0 (available on request, email shafer.tim@epa.gov). Measurement of the electrical activity is non-invasive, and recordings can be made from the same plate over multiple different days of the culture. In cortical neurons, this allows for the measurement of extracellular action potentials over the period during which networks form in the MEA plate.
With `Cc1c(O)cccc1C(=O)N[C@@H](CSc1ccccc1)[C@H](O)CN1C[C@H]2CCCC[C@H]2C[C@H]1C(=O)NC(C)(C)C` the AC50 was 473 nM (active).
For `CN(C)CCC(c1ccc(Cl)cc1)c1ccccn1` (stereo not given), the outcome was “inactive”.
For `C[C@@H]1C[C@H]2[C@@H]3CCC4=CC(=O)C=C[C@]4(C)[C@@]3(F)[C@@H](O)C[C@]2(C)[C@@]1(O)C(=O)CO`, the outcome was “inactive”.
For `CC1(C)S[C@@H]2[C@H](NC(=O)[C@H](N)c3ccccc3)C(=O)N2[C@H]1C(=O)O`, the outcome was “inactive”.
For `CN(C)C(=O)C(CCN1CCC(O)(c2ccc(Cl)cc2)CC1)(c1ccccc1)c1ccccc1`, the AC50 was 92.1 nM (active) and 66.7 nM (active) and 493 nM (active).
With `CC(C)(C)NCC(O)c1cc(O)cc(O)c1` (stereo not given) the outcome was “inactive”.
In the case of `c1ccc2cc3c4ccccc4c4ccccc4c3cc2c1`, the AC50 is reported as 1970 nM (active).
In the case of `CC1(C)S[C@@H]2[C@H](NC(=O)[C@H](N)c3ccc(O)cc3)C(=O)N2[C@H]1C(=O)O`, the outcome is reported as “inactive”.
With `CC[C@H](C)C(=O)O[C@H]1CCC=C2C=C[C@H](C)[C@H](CC[C@@H]3C[C@@H](O)CC(=O)O3)[C@H]21` the AC50 was 3.11 µM (active) and 8.52 µM (active).
With `CNCCC(Oc1ccc(C(F)(F)F)cc1)c1ccccc1` (stereo not given) the AC50 was 3140 nM (active).
With `[Cl-].[Cl-].[NH2-].[NH2-].[Pt+4]` the outcome was “inactive”.
In the case of `NC(N)=Nc1nc(CSCCC(N)=NS(N)(=O)=O)cs1`, the outcome is reported as “inactive”.
For `COc1ccc2cc3[n+](cc2c1OC)CCc1cc2c(cc1-3)OCO2`, the AC50 was 381 nM (active).
With `c1cc2ccc3ccc4ccc5cccc6c(c1)c2c3c4c56` the outcome was “inactive”.
With `C[C@H](CS)C(=O)N1CCC[C@H]1C(=O)O` the outcome was “inactive”.

From PubChem BioAssay (EPA / NIEHS)
